# Compounds without any hit were thinned out: in the full panel of roughly 79,000, 15% have a hit. Values without a mark were called inactive. The source made the active and inactive calls. Cut-off read from the data, not from the text of the source: active = growth inhibition above about 70%; inactive = the rest.
# Tests used:
# [1] = NCI Yeast Anticancer Drug Screen. Data for the rad52 strain (AID 147);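 note: 0% = growth of vehicle-treated control cultures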; details: S. cerevisiae rad52 mutant growth inhibition, hits give high values
# In short: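 Read-out: growth inhibition versus vehicle-treated controls. Cells were a DNA repair-deficient yeast strain treated with compounds.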
# [2] = NCI Yeast Anticancer Drug Screen. Data for the wt1 strain (AID 149);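 note: 0% = growth of vehicle-treated wt1 cultures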; details: S. cerevisiae wt1 strain (SPY 50644) growth inhibition, hits give high values
# In short: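 Each compound is tested on wt1 yeast and the loss of growth versus vehicle gives the inhibition value.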
# [3] = NCI Yeast Anticancer Drug Screen. Data for the rad50EPP+ strain (AID 151);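 note: 0% = growth of vehicle-treated control cultures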; details: S. cerevisiae rad50 mutant strain, hits give high values
# In short: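 Growth inhibition read against vehicle controls in rad50EPP+ yeast, a strain altered in DNA damage repair, after compound exposure.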
# [4] = NCI Yeast Anticancer Drug Screen. Data for the mgt1 strain (AID 153); details: S. cerevisiae mgt1 mutant growth inhibition, hits give high values
# In short: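 mgt1 yeast grown with test compound; read-out is growth inhibition versus vehicle-treated cultures.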
# [5] = NCI Yeast Anticancer Drug Screen. Data for the rad50 strain (AID 155);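 note: 0% = growth of vehicle-only cultures of the same strain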; details: S. cerevisiae rad50 strain growth inhibition, hits give high values
# In short: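 Vehicle-treated cultures provide the reference for the growth inhibition reported for compound-exposed, repair-deficient yeast.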
# [6] = NCI Yeast Anticancer Drug Screen. Data for the mec2-1 strain (AID 157); details: S. cerevisiae mec2-1 strain, hits give high values
# In short: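 Yeast mec2-1 mutant treated with compound. Readout: growth inhibition vs vehicle controls.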
# [7] = NCI Yeast Anticancer Drug Screen. Data for the rad14 strain (AID 159);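 note: 0% = growth of vehicle-treated control cultures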; details: S. cerevisiae rad14 strain growth inhibition, hits give high values
# In short: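 Inhibition of growth is reported for a repair-deficient yeast mutant following compound treatment, calculated relative to cultures that received vehicle.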
# [8] = NCI Yeast Anticancer Drug Screen. Data for the sgs1 mgt1 strain (AID 161);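 note: 0% = growth of cultures given vehicle only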; details: S. cerevisiae sgs1 mgt1 strain, hits give high values
# In short: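 Mutant yeast exposed to compound; growth scored against vehicle-only wells.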
# [9] = NCI Yeast Anticancer Drug Screen. Data for the CLN2oe strain (AID 163);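 note: 0% = growth of vehicle-only control cultures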; details: S. cerevisiae CLN2oe strain, hits give high values
# In short: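 Read-out: yeast growth inhibition, expressed relative to vehicle-only controls. The strain bears an engineered cell-cycle alteration.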
# [10] = NCI Yeast Anticancer Drug Screen. Data for the cln2 rad14 strain (AID 165);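 note: 0% = growth equal to vehicle treated cultures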; details: S. cerevisiae cln2 rad14 strain, hits give high values
# In short: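 cln2 rad14 yeast strain; compound exposure; growth inhibition read vs vehicle controls.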
# [11] = NCI Yeast Anticancer Drug Screen. Data for the bub3 strain (AID 167); details: S. cerevisiae bub3 mutant strain, hits give high values
# In short: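 Mutant yeast screening strain plus compound; vehicle-treated cultures serve as the 0% inhibition reference.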
# [12] = NCI Yeast Anticancer Drug Screen. Data for the wt2 strain (AID 169); details: S. cerevisiae wt2 strain growth inhibition, hits give high values
# In short: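 Read-out: growth inhibition versus vehicle-treated control cultures after compound exposure of the yeast strain.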
# [13] = NCI Yeast Anticancer Drug Screen. Data for the mlh1 strain (AID 171);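 note: 0% = growth of vehicle-treated control cultures of the same strain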; details: S. cerevisiae mlh1 strain growth inhibition, hits give high values
# In short: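 Read-out: growth inhibition versus vehicle controls. Strain: engineered yeast with a defined DNA repair or cell cycle defect, compound-treated.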
# [14] = NCI Yeast Anticancer Drug Screen. Data for the sgs1 strain (AID 173);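 note: 0% = growth of vehicle-only control cultures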; details: S. cerevisiae sgs1 mutant, hits give high values
# In short: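 Read-out: yeast growth inhibition relative to vehicle controls, following compound exposure of a strain with a defined DNA repair/cell cycle alteration.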
# [15] = NCI Yeast Anticancer Drug Screen. Data for the mlh1 rad18 strain (AID 175); details: S. cerevisiae mlh1 rad18 strain growth inhibition, hits give high values
# In short: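 Yeast w/ defined DNA-repair lesions; compound exposure; growth vs vehicle controls → % inhibition.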
# [16] = NCI Yeast Anticancer Drug Screen. Data for the rad18 strain (AID 177); details: S. cerevisiae rad18 mutant growth inhibition, hits give high values
# In short: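 Readout: growth inhibition vs vehicle controls. Cells: genetically altered yeast strain, DNA repair defect.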
# [17] = at 5.0 µM (retest, dose inferred, filed as 0.5)
# [18] = at 50.0 µM (retest, dose inferred, filed as 5.0)
smiles,measurement,setting,value
CN(C)CCN1C(=O)c2cccc3cc([N+](=O)[O-])cc(c23)C1=O,growth inhibition,[1]; at 1.2 µM,22%
same,growth inhibition,[1]; at 3.7 µM,58%
same,growth inhibition,[1]; at 11.0 µM,63%
same,growth inhibition,[1]; at 33.0 µM,90% (active)
same,growth inhibition,[1]; at 100.0 µM,93% (active)
same,growth inhibition,[2]; at 1.2 µM,16%
same,growth inhibition,[2]; at 3.7 µM,0%
same,growth inhibition,[2]; at 11.0 µM,-9%
same,growth inhibition,[2]; at 33.0 µM,-4%
same,growth inhibition,[2]; at 100.0 µM,23%
same,growth inhibition,[3]; at 1.2 µM,13%
same,growth inhibition,[3]; at 3.7 µM,25%
same,growth inhibition,[3]; at 11.0 µM,28%
same,growth inhibition,[3]; at 33.0 µM,66%
same,growth inhibition,[3]; at 100.0 µM,83% (active)
same,growth inhibition,[4]; at 1.2 µM,-11%
same,growth inhibition,[4]; at 3.7 µM,-13%
same,growth inhibition,[4]; at 11.0 µM,4%
same,growth inhibition,[4]; at 33.0 µM,5%
same,growth inhibition,[4]; at 100.0 µM,68%
same,growth inhibition,[5]; at 1.2 µM,13%
same,growth inhibition,[5]; at 3.7 µM,35%
same,growth inhibition,[5]; [17],28%
same,growth inhibition,[5]; at 11.0 µM,52%
same,growth inhibition,[5]; at 33.0 µM,87% (active)
same,growth inhibition,[5]; [18],93% (active)
same,growth inhibition,[5]; at 50.0 µM,72.6% (active)
same,growth inhibition,[5]; at 100.0 µM,94% (active)
same,growth inhibition,[6]; at 1.2 µM,-4%
same,growth inhibition,[6]; at 3.7 µM,2%
same,growth inhibition,[6]; [17],2%
same,growth inhibition,[6]; at 11.0 µM,-9%
same,growth inhibition,[6]; at 33.0 µM,-6%
same,growth inhibition,[6]; [18],13%
same,growth inhibition,[6]; at 50.0 µM,7.05%
same,growth inhibition,[6]; at 100.0 µM,48%
same,growth inhibition,[7]; at 1.2 µM,2%
same,growth inhibition,[7]; at 3.7 µM,6%
same,growth inhibition,[7]; at 11.0 µM,12%
same,growth inhibition,[7]; at 33.0 µM,-1%
same,growth inhibition,[7]; at 100.0 µM,34%
same,growth inhibition,[8]; [17],11%
same,growth inhibition,[8]; [18],51%
same,growth inhibition,[8]; at 50.0 µM,-10.9%
same,growth inhibition,[9]; at 1.2 µM,18%
same,growth inhibition,[9]; at 3.7 µM,28%
same,growth inhibition,[9]; at 11.0 µM,41%
same,growth inhibition,[9]; at 33.0 µM,36%
same,growth inhibition,[9]; at 100.0 µM,69%
same,growth inhibition,[10]; [17],5%
same,growth inhibition,[10]; [18],38%
same,growth inhibition,[10]; at 50.0 µM,-26.2%
same,growth inhibition,[11]; at 1.2 µM,-1%
same,growth inhibition,[11]; at 3.7 µM,16%
same,growth inhibition,[11]; [17],-6%
same,growth inhibition,[11]; at 11.0 µM,21%
same,growth inhibition,[11]; at 33.0 µM,18%
same,growth inhibition,[11]; [18],21%
same,growth inhibition,[11]; at 50.0 µM,-4.65%
same,growth inhibition,[11]; at 100.0 µM,47%
same,growth inhibition,[12]; at 1.2 µM,-3%
same,growth inhibition,[12]; at 3.7 µM,0%
same,growth inhibition,[12]; at 11.0 µM,-1%
same,growth inhibition,[12]; at 33.0 µM,1%
same,growth inhibition,[12]; at 100.0 µM,30%
same,growth inhibition,[13]; at 1.2 µM,14%
same,growth inhibition,[13]; at 3.7 µM,1%
same,growth inhibition,[13]; at 11.0 µM,-13%
same,growth inhibition,[13]; at 33.0 µM,0%
same,growth inhibition,[13]; at 100.0 µM,60%
same,growth inhibition,[14]; at 1.2 µM,-24%
same,growth inhibition,[14]; at 3.7 µM,-2%
same,growth inhibition,[14]; at 11.0 µM,8%
same,growth inhibition,[14]; at 33.0 µM,12%
same,growth inhibition,[14]; at 100.0 µM,61%
same,growth inhibition,[15]; [17],6%
same,growth inhibition,[15]; [18],45%
same,growth inhibition,[16]; at 1.2 µM,10%
same,growth inhibition,[16]; at 3.7 µM,16%
same,growth inhibition,[16]; at 11.0 µM,17%
same,growth inhibition,[16]; at 33.0 µM,25%
same,growth inhibition,[16]; at 100.0 µM,80% (active)
C=C(C)[C@@H]1CCc2c(O)c(O)c(=O)cc(C)c2C1,growth inhibition,[1]; at 1.2 µM,0%
same,growth inhibition,[1]; at 3.7 µM,21%
same,growth inhibition,[1]; at 11.0 µM,38%
same,growth inhibition,[1]; at 33.0 µM,77% (active)
same,growth inhibition,[1]; at 100.0 µM,98% (active)
same,growth inhibition,[2]; at 1.2 µM,7%
same,growth inhibition,[2]; at 3.7 µM,25%
same,growth inhibition,[2]; at 11.0 µM,37%
same,growth inhibition,[2]; at 33.0 µM,58%
same,growth inhibition,[2]; at 100.0 µM,99% (active)
same,growth inhibition,[3]; at 1.2 µM,-3%
same,growth inhibition,[3]; at 3.7 µM,8%
same,growth inhibition,[3]; at 11.0 µM,39%
same,growth inhibition,[3]; at 33.0 µM,68%
same,growth inhibition,[3]; at 100.0 µM,98% (active)
same,growth inhibition,[4]; at 1.2 µM,10%
same,growth inhibition,[4]; at 3.7 µM,26%
same,growth inhibition,[4]; at 11.0 µM,41%
same,growth inhibition,[4]; at 33.0 µM,90% (active)
same,growth inhibition,[4]; at 100.0 µM,98% (active)
same,growth inhibition,[5]; at 1.2 µM,-10%
same,growth inhibition,[5]; at 3.7 µM,11%
same,growth inhibition,[5]; [17],41%
same,growth inhibition,[5]; at 11.0 µM,37%
same,growth inhibition,[5]; at 33.0 µM,80% (active)
same,growth inhibition,[5]; [18],97% (active)
same,growth inhibition,[5]; at 50.0 µM,91.6% (active)
same,growth inhibition,[5]; at 100.0 µM,98% (active)
same,growth inhibition,[6]; at 1.2 µM,2%
same,growth inhibition,[6]; at 3.7 µM,22%
same,growth inhibition,[6]; [17],41%
same,growth inhibition,[6]; at 11.0 µM,32%
same,growth inhibition,[6]; at 33.0 µM,61%
same,growth inhibition,[6]; [18],99% (active)
same,growth inhibition,[6]; at 50.0 µM,93% (active)
same,growth inhibition,[6]; at 100.0 µM,98% (active)
same,growth inhibition,[7]; at 1.2 µM,-30%
same,growth inhibition,[7]; at 3.7 µM,-14%
same,growth inhibition,[7]; at 11.0 µM,37%
same,growth inhibition,[7]; at 33.0 µM,85% (active)
same,growth inhibition,[7]; at 100.0 µM,99% (active)
same,growth inhibition,[8]; [17],46%
same,growth inhibition,[8]; [18],99% (active)
same,growth inhibition,[8]; at 50.0 µM,92.8% (active)
same,growth inhibition,[9]; at 1.2 µM,2%
same,growth inhibition,[9]; at 3.7 µM,20%
same,growth inhibition,[9]; at 11.0 µM,33%
same,growth inhibition,[9]; at 33.0 µM,90% (active)
same,growth inhibition,[9]; at 100.0 µM,99% (active)
same,growth inhibition,[11]; at 1.2 µM,8%
same,growth inhibition,[11]; at 3.7 µM,23%
same,growth inhibition,[11]; [17],52%
same,growth inhibition,[11]; at 11.0 µM,43%
same,growth inhibition,[11]; at 33.0 µM,82% (active)
same,growth inhibition,[11]; [18],96% (active)
same,growth inhibition,[11]; at 50.0 µM,92.2% (active)
same,growth inhibition,[11]; at 100.0 µM,98% (active)
same,growth inhibition,[12]; at 1.2 µM,-69%
same,growth inhibition,[12]; at 3.7 µM,-31%
same,growth inhibition,[12]; at 11.0 µM,-27%
same,growth inhibition,[12]; at 33.0 µM,91% (active)
same,growth inhibition,[12]; at 100.0 µM,97% (active)
same,growth inhibition,[13]; at 1.2 µM,25%
same,growth inhibition,[13]; at 3.7 µM,36%
same,growth inhibition,[13]; at 11.0 µM,55%
same,growth inhibition,[13]; at 33.0 µM,85% (active)
same,growth inhibition,[13]; at 100.0 µM,99% (active)
same,growth inhibition,[14]; at 1.2 µM,1%
same,growth inhibition,[14]; at 3.7 µM,24%
same,growth inhibition,[14]; at 11.0 µM,50%
same,growth inhibition,[14]; at 33.0 µM,81% (active)
same,growth inhibition,[14]; at 100.0 µM,98% (active)
same,growth inhibition,[16]; at 1.2 µM,1%
same,growth inhibition,[16]; at 3.7 µM,34%
same,growth inhibition,[16]; at 11.0 µM,48%
same,growth inhibition,[16]; at 33.0 µM,76% (active)
same,growth inhibition,[16]; at 100.0 µM,98% (active)
